Measured values: PubChem BioAssay (EPA / NIEHS)
Where a structure was tested more than once in an assay, its records may differ in their call. Activity calls are given as the source filed them. Rule for the calls: active = hit-call score of the fitted dose curve at least 0.9, where 1 is the maximum; inactive = score below 0.9.

Experiments:
[1] = read-out: Interleukin-6 (IL6), IL6 (gene 3569); experiment: BSK_CASM3C_IL6: BioMAP Diversity Plus: CASM3C Assay for Interleukin-6 (IL6) Biomarker Activity for (AID 2283040); conditions: primary human coronary artery smooth muscle cells; actives raise or lower the signal
[2] = read-out: Tissue plasminogen activator (tPA), PLAT (gene 5327); experiment: BSK_BE3C_tPA: BioMAP Diversity Plus: BE3C Assay for Tissue plasminogen activator (tPA) Biomarker Activity (AID 2283041); conditions: primary human bronchial epithelial cells; actives raise or lower the signal;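 note: tPA level quantified by ELISA one day after compound addition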
How it was run: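 Gain- or loss-of-signal in tPA, measured by ELISA, derived by bidirectional fitting against DMSO. Cells: human primary bronchial epithelial; read at 24 h after chemical dosing.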

[3] = read-out: Interleukin-8 (IL8), CXCL8 (gene 3576); experiment: BSK_CASM3C_IL8: BioMAP Diversity Plus: CASM3C Assay for Interleukin-8 (IL8) Biomarker Activity (AID 2283042); conditions: primary human coronary artery smooth muscle cells; actives raise or lower the signal;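 note: IL-8 protein level quantified by ELISA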
[4] = read-out: Human Leukocyte Antigen - DR isotype (HLADR), HLA-DRA (gene 3122); experiment: BSK_CASM3C_HLADR: BioMAP Diversity Plus: CASM3C Assay for Human Leukocyte Antigen - DR isotype (HLADR) Biomarker Activity (AID 2283043); conditions: primary human coronary artery smooth muscle cells; actives raise or lower the signal;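 note: cell-surface HLA-DR protein level quantified by ELISA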
[5] = read-out: Macrophage colony-stimulating factor (MCSF), CSF1 (gene 1435); experiment: BSK_CASM3C_MCSF: BioMAP Diversity Plus: CASM3C Assay for Macrophage colony-stimulating factor (MCSF) Biomarker Activity (AID 2283044); conditions: primary human coronary artery smooth muscle cells; actives raise or lower the signal;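 note: M-CSF protein amount quantified by ELISA after 24 h exposure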
[6] = read-out: Low-density lipoprotein receptor (LDLR), LDLR (gene 3949); experiment: BSK_CASM3C_LDLR: BioMAP Diversity Plus: CASM3C Assay for Low-density lipoprotein receptor (LDLR) Biomarker Activity (AID 2283045); conditions: primary human coronary artery smooth muscle cells; actives raise or lower the signal;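 note: LDLR protein level on the cell surface quantified by ELISA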
[7] = read-out: Monocyte Chemoattractant Protein-1 (MCP1), CCL2 (gene 6347); experiment: BSK_CASM3C_MCP1: BioMAP Diversity Plus: CASM3C Assay for Monocyte Chemoattractant Protein-1 (MCP1) Biomarker Activity (AID 2283046); conditions: primary human coronary artery smooth muscle cells; actives raise or lower the signal;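 note: MCP-1 level quantified by ELISA 24 h after dosing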
[8] = BSK_CASM3C_Proliferation: Cell Proliferation Assessment in the BioMAP Diversity Plus: CASM3C Assay (AID 2283047); conditions: primary human coronary artery smooth muscle cells;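 note: sulforhodamine B total protein stain as relative cell number at 560 nm; sub-confluent cells exposed 48 h before staining; fitted both ways against DMSO so gain or loss of cell number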
[9] = read-out: Monokine induced gamma interferon (MIG), CXCL9 (gene 4283); experiment: BSK_CASM3C_MIG: BioMAP Diversity Plus: CASM3C Assay for Monokine induced gamma interferon (MIG) Biomarker Activity (AID 2283048); conditions: primary human coronary artery smooth muscle cells; actives raise or lower the signal;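 note: MIG protein level measured by ELISA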
[10] = read-out: serum amyloid A (SAA), SAA1 (gene 6288); experiment: BSK_CASM3C_SAA: BioMAP Diversity Plus: CASM3C Assay for serum amyloid A (SAA) Biomarker Activity (AID 2283049); conditions: primary human coronary artery smooth muscle cells; actives raise or lower the signal;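 note: SAA protein level quantified by ELISA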
[11] = BSK_CASM3C_SRB: Viability Assessment in the BioMAP Diversity Plus: CASM3C Assay (AID 2283050); conditions: primary human coronary artery smooth muscle cells;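 note: total protein by SRB staining as cytotoxicity measure in parallel cultures; cells exposed to compound for 24 h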
[12] = read-out: Thrombomodulin, THBD (gene 7056); experiment: BSK_CASM3C_Thrombomodulin: BioMAP Diversity Plus: CASM3C Assay for Thrombomodulin Biomarker Activity (AID 2283051); conditions: primary human coronary artery smooth muscle cells; actives raise or lower the signal;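 note: thrombomodulin protein level measured by ELISA 24 h after dosing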
[13] = read-out: Tissue Factor, F3 (gene 2152); experiment: BSK_CASM3C_TissueFactor: BioMAP Diversity Plus: CASM3C Assay for Tissue Factor Biomarker Activity (AID 2283052); conditions: primary human coronary artery smooth muscle cells; actives raise or lower the signal;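 note: cell surface tissue factor protein level read by ELISA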
[14] = read-out: Interferon-gamma inducible Protein 10 (IP10), CXCL10 (gene 3627); experiment: BSK_hDFCGF_IP10: BioMAP Diversity Plus: hDFCGF Assay for Interferon-gamma inducible Protein 10 (IP10) Biomarker Activity (AID 2283053); conditions: primary human foreskin fibroblasts; actives raise or lower the signal
How it was run: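 Cells: human dermal foreskin fibroblasts. Exposure: 24 h post-dosing. Detection: IP-10 ELISA, with values expressed against DMSO controls and fitted in both directions.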

[15] = read-out: Urokinase-type plasminogen activator receptor (uPAR), PLAUR (gene 5329); experiment: BSK_CASM3C_uPAR: BioMAP Diversity Plus: CASM3C Assay for Urokinase-type plasminogen activator receptor (uPAR) Biomarker Activity (AID 2283054); conditions: primary human coronary artery smooth muscle cells; actives raise or lower the signal;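 note: cell-surface uPAR protein level quantified by ELISA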
[16] = read-out: Vascular cell adhesion molecule 1 (VCAM1), VCAM1 (gene 7412); experiment: BSK_CASM3C_VCAM1: BioMAP Diversity Plus: CASM3C Assay for Vascular cell adhesion molecule 1 (VCAM1) Biomarker Activity (AID 2283055); conditions: primary human coronary artery smooth muscle cells; actives raise or lower the signal;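 note: VCAM-1 protein level quantified by ELISA on the cells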
[17] = read-out: Collagen III, COL3A1 (gene 1281); experiment: BSK_hDFCGF_CollagenIII: BioMAP Diversity Plus: hDFCGF Assay for Collagen III Biomarker Activity (AID 2283056); conditions: primary human foreskin fibroblasts; actives raise or lower the signal
How it was run: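 Cells: human foreskin fibroblasts, primary. Dosing followed by 24 h incubation, then ELISA for collagen III. Both increases and decreases scored relative to DMSO.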

[18] = read-out: Epidermal growth factor receptor (EGFR), EGFR (gene 1956); experiment: BSK_hDFCGF_EGFR: BioMAP Diversity Plus: hDFCGF Assay for Epidermal growth factor receptor (EGFR) Biomarker Activity (AID 2283057); conditions: primary human foreskin fibroblasts; actives raise or lower the signal
How it was run: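 Dosing human primary skin fibroblasts, then measuring surface EGFR by ELISA at 24 h, gives the endpoint; gains and losses relative to DMSO were fitted in both directions.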

[19] = read-out: Interleukin-8 (IL8), CXCL8 (gene 3576); experiment: BSK_hDFCGF_IL8: BioMAP Diversity Plus: hDFCGF Assay for Interleukin-8 (IL8) Biomarker Activity (AID 2283058); conditions: primary human foreskin fibroblasts; actives raise or lower the signal
How it was run: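 IL-8 levels from compound-treated primary human fibroblasts were read by ELISA at 24 h, with DMSO serving as baseline for bidirectional fitting.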

[20] = BSK_hDFCGF_Proliferation: Cell Proliferation Assessment in the BioMAP Diversity Plus: hDFCGF Assay (AID 2283059); conditions: primary human foreskin fibroblasts;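 note: curves fitted for both rise and fall of signal versus DMSO baseline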
How it was run: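 Sub-confluent human foreskin fibroblast cultures receive test chemical […]. Relative cell number is quantified by sulforhodamine B staining (0.1%, after 10% TCA fixation) at 560 nm, with bidirectional fitting referenced to DMSO.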

Measured: AC50

O=C(O)C(F)(F)C(F)(F)C(F)(F)C(=O)O
inactive: all assays above

OCC(O)CC(F)(F)C(F)(F)C(F)(F)C(F)(F)C(F)(F)C(F)(F)C(F)(F)C(F)(F)F (stereo unspecified)
inactive: all assays above

O=C1c2c(O)ccc(Nc3ccc(CCO)cc3)c2C(=O)c2c([N+](=O)[O-])ccc(O)c21
active: [3] 2.52 µM | [8] 14.5 µM | [11] 4.72 µM | [12] 20 µM | [14] 20 µM | [17] 20 µM | [20] 10.4 µM
inactive: all other assays above

O=S(=O)(O)CCC(F)(F)C(F)(F)C(F)(F)C(F)(F)F
active: [17] 2.04 µM
inactive: [1] | [2] | [3] | [4] | [5] | [6] | [7] | [8] | [9] | [10] | [11] | [12] | [13] | [14] | [15] | [16] | [17] | [18] | [19] | [20]

O=C=NCc1cccc(CN=C=O)c1
inactive: all assays above
